# Screening results (PubChem)
# Cruzain noTriton: qHTS Assay for Promiscuous and Specific Inhibitors of Cruzain (without detergent) | Potency, µM, inactives show max response, negative = inhibition, hits mostly inhibitors | actives 2.3% (n = 200,000) | Cruzipain (Trypanosoma cruzi), P25779 | purified cruzain, Z-FR-AMC fluorescence, no detergent;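 note: plate controls were enzyme without inhibitor for no effect and buffer without enzyme for full effect; nearly all actives have a fitted effect of over 40% in size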
# Target sequence (P25779 123-467 limits assumed): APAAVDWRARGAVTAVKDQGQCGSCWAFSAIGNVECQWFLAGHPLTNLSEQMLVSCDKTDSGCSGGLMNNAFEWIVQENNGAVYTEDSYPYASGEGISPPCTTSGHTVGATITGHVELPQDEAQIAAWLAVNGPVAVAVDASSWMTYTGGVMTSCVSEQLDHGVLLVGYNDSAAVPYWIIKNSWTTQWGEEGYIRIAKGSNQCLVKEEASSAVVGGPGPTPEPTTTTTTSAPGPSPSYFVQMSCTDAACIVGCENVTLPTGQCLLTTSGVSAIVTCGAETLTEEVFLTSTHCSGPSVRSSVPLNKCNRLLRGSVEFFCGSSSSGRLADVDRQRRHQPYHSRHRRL
#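 Detergent-free condition (0.00005% Triton X-100) in acetate buffer pH 5.5 with DTT. 1.5 nM enzyme and compound were pre-mixed 15 min, then 2 uM Z-FR-AMC substrate added; reaction progress from fluorescence change between first and third reads (60 s).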
# Cruzain Triton: qHTS Assay for Promiscuous and Specific Inhibitors of Cruzain (with detergent). Cruzipain (Trypanosoma cruzi), P25779. Potency, µM, for the others: max response, negative = inhibition, usual class: inhibitors. actives 0.43% (n = 200,000). purified cruzain, Z-FR-AMC fluorescence, 0.01% Triton;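 note: plate controls were neutral wells for no effect and buffer without enzyme for full effect; nearly all actives have a fitted effect of over 40% in size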
#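 In this qHTS format, compounds are incubated with 1.5 nM cruzain for 15 min at room temperature before 2 uM Z-FR-AMC is added. Release of AMC is followed at 360/450 nm, and progress is taken as the 60 s fluorescence difference.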
# FBPA Giardia inh: qHTS Assay for Inhibitors of Fructose-1,6-bisphosphate Aldolase from Giardia Lamblia; A8B2U2; purified Giardia FBPA; Potency, µM (doses to about 59.6 µM), inactives show top-dose activity, negative = inhibition, most hits filed as inhibitors; actives 0.71% (n = 290,000); note: nearly all actives have a fitted effect of over 55% in size
# Target sequence (A8B2U2 whole entry, looked up): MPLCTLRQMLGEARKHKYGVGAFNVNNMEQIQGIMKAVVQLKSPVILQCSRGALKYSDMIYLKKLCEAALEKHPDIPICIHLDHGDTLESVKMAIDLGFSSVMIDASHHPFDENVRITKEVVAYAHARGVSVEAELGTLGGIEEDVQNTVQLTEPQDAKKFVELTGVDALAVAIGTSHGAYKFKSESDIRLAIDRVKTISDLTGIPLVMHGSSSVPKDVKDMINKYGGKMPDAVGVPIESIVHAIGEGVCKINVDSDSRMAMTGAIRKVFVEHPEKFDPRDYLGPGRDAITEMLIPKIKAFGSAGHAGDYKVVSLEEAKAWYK
#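 Giardia FBPA (40 nM reagent) was preincubated 10 min at RT with compound (up to 57.5 uM final), then substrate plus GAPDH/TPI/NAD/arsenate coupling system with diaphorase/resazurin was added; resorufin fluorescence (525/598 nm) was read after 20 min.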
# * hit, by the source's call; ? = inconclusive; . = not tested or not shown; [ ] = another dose, or the depositor's remark. The entries come from a sample that favours hits as a whole. Calls come from the whole dose curve; as a rule, active = well fitted curve in the direction sought with a large enough effect; inconclusive = small, poorly fitted or top-dose-only effect, or another doubt; inactive = no such curve, though single readings can be large; an effect the other way counts as inactive or inconclusive. Unless noted, % is set by controls: 0 for no effect and ±100 for the full control effect; potency is the fitted concentration of half-maximal effect.
SMILES,Cruzain noTriton,Cruzain Triton,FBPA Giardia inh
CCOC(=O)/C(=N/Nc1ccccc1)N1CCCc2ccccc21,4%,-13%,-27%
COc1ccc(N2C(=O)CSC23C(=O)N(CC(=O)NC2CCCCC2)c2ccccc23)cc1 (stereo not given),0%,-2%,.
Brc1cccc(-c2nnc(SCc3nc4ccccc4[nH]3)o2)c1,13µM*,14µM*,-8%[12.9 µM]
O=C(O)Cc1[nH]cnc1C(=O)O,-6%,4%,.
NC(=S)N/N=C/c1ccc(-c2cc(Cl)cc(Cl)c2)o1,10µM*,4.5µM*,-25%
NC(=S)Nc1cccc2cnccc12,-11%,-5%,-30%
COC(=O)c1nnn(-c2nc(N3CCOCC3)nc(N3CCOCC3)n2)c1C,.,.,3%
COC(=O)C1=C(C)N(Cc2ccccc2)C2=C(C(=O)c3ccccc3)C(c3ccccc3)[C@@](O)(C(=O)OC)C(=O)N2C1c1ccccc1 (stereo not given in full),.,.,2%[12.9 µM]
CC1(C)Cc2c(c(-c3ccco3)[nH]c(=O)c2C#N)CS1,-18%,-7%,18µM*
COc1ccc(C(=O)Nc2cc(C(=O)c3ccccc3)c(C)oc2=O)cc1,16µM*,13µM*,-16%
CC1=NN(c2nc(-c3ccc(F)cc3)cs2)C(=O)C1,0%,0%,0%
O=C(CSc1nnc(-c2ccc(F)cc2)c2ccccc12)Nc1cccc(Cl)c1,16µM*,-4%,1%
O=C1c2ccccc2C(=O)N1OS(=O)(=O)c1ccccc1,7.9µM*,?,9%
O=C(CNC(=O)c1ccco1)N=Nc1c(O)[nH]c2ccc(Br)cc12,.,.,-26%
O=C(CCCc1ccccc1)N1CCN(C2CCCCC2)CC1,.,.,12%
Cc1cccc(CN2C(=O)N/C(=C/c3cc(C)n(-c4ccccn4)c3C)C2=O)c1,25µM*,-6%,-5%
CCOC(=O)CC(NC(=O)CCc1c(C)nc2cc(-c3ccccc3)nn2c1C)c1ccc(C)cc1 (stereo not given),?,-9%,.
COc1ccc(/C=N/Nc2nc(=O)[nH]nc2C)cc1[N+](=O)[O-],0%,-1%,-15%
Cc1csc(N/N=C/c2ccc([N+](=O)[O-])cc2)n1,.,.,-17%
CC1Cc2cc(-c3csc(NC(=O)Cc4ccccc4)n3)ccc2N1S(C)(=O)=O (stereo not given),?,6%,-9%
C=CCn1cc(/C=N\NC(=O)c2cc3c(ccc4ccccc43)o2)c2ccccc21,16µM*,0%,-28%
C=C1c2ccccc2O[C@H](C(=O)OCC)[C@@H]1CC(C)(C)c1ccccc1,-5%,1%,5%[89.2 µM]
CCOC(=O)C1CCN(C(=O)Cn2nc(CC)n3c(cc4occc43)c2=O)CC1,2%,-3%,.
COc1ccc(NS(=O)(=O)c2ccc(N/N=C/c3ccc(N4CCOCC4)cc3)c([N+](=O)[O-])c2)cc1,25µM*,-5%,1%
CCC1CCCCN1C(=O)CSc1n[nH]c(-c2ccccc2Cl)n1 (stereo not given),12%,2%,.
SMILES,Cruzain noTriton,Cruzain Triton,FBPA Giardia inh
O=C(N/N=C/C=C/c1ccccc1)c1cc2c(ccc3ccccc32)o1,10µM*,?,-1%
Cc1ccc(Cn2ccc(NC(=O)c3cc(-c4ccccc4)on3)n2)cc1,3%,-4%,6%
CCOCCCNC(=O)c1cc2c(=O)n(C)c3ccccc3c2n1C,-11%,-2%,.
CC(NC(=O)c1cc(-c2ccc(Br)cc2)on1)c1ccccc1 (stereo not given),16µM*,7%,4%
Cc1ccc(CNC(=O)C2CCCN(c3nc4ccccc4n4cccc34)C2)cc1 (stereo not given),9%,-2%,.
N/C(=N/O)c1nc(N2CCCC2)nc(N(c2ccccc2)c2ccccc2)n1,-2%,-12%,10%
CCOc1ccc(OCC(=O)NCCS(=O)(=O)N2CCN(c3ccccc3F)CC2)cc1,-1%,-3%,.
Cc1ccc(NC(=O)Cn2c(=O)n(-c3ccc(Cl)c(Cl)c3)c(=O)c3c(C)c(C)sc32)c(C)c1,-4%,-3%,.
CCCCc1ccc(NC(=O)COc2ccc(C(=O)Nc3ccccc3C)cc2)cc1,32µM*,6%,2%
O=C(Nc1ccc(C(=O)N2CCN(c3cccc(Cl)c3)CC2)cc1)c1nsc2ccccc12,10µM*,-1%,.
Cc1nc2cc(C(=O)OCC(=O)NC34CC5CC(CC(C5)C3)C4)ccc2n1-c1ccccc1,-10%,-7%,14%
O=C(Cn1c(=O)n(Cc2ccco2)c(=O)c2c3c(sc21)CCCCC3)Nc1ccccc1,?,28µM*,-8%
CCC(=O)Nc1cc(C(=O)OCc2ccc(C(=O)Oc3ccccc3)cc2)ccc1C,13µM*,-2%,-1%
COC(=O)[C@@H]1CC2=CC(=O)CC[C@]2(C)[C@@]23O[C@@H]2C[C@@]2(C)[C@H](CC[C@@]24CCC(=O)O4)[C@@H]13,-5%,3%,3%
Cc1cccc(-n2c(O)c(C=Nc3ccc(O)cc3)c3ccccc3c2=O)n1,?,-11%,3%
Cc1ccc(OCC(=O)Nc2nnc(S(=O)(=O)N3c4ccccc4CC3C)s2)cc1 (stereo not given),13%,-11%,.
CCOc1ccccc1N(C)C(=O)Cn1cnc2onc(-c3ccc(F)cc3)c2c1=O,-4%,0%,.
C1CN(c2nc(N3CCOCC3)nc(N3CCOCC3)n2)CCO1,.,.,3%
COc1ccc(C(=O)N/N=C/c2ccc(OC)c(CN3CCCc4ccccc43)c2)cc1,16µM*,-7%,-14%
Cc1ccccc1-c1nc(-c2ccc(NC(=O)c3ccc4c(c3)OCO4)cc2)no1,7.9µM*,-1%,-2%
CCC(C=C[C@@H]1OC(=O)C=C[C@H]1C)=C[C@H](C)CC=CC(C)=C[C@@H](C)C(=O)[C@@H](C)[C@H](O)[C@@H](C)CC(C)=CC(=O)O,?,7%,?
COc1ccccc1NC(=O)CSc1nc2ccccc2cc1Cc1ccccc1,20µM*,1%,-8%
COc1ccc(N(CC(=O)NCCc2ccccc2)S(=O)(=O)c2ccccc2)c(OC)c1,22%,-3%,.
CC1CCN(C(=O)Cn2cc(SCC(=O)NCc3ccc(F)cc3)c3ccccc32)CC1,6%,-4%,.
Cc1cc(/C=C2/NC(=O)N(Cc3ccccc3F)C2=O)c(C)n1-c1ccccn1,?,-6%,-8%
SMILES,Cruzain noTriton,Cruzain Triton,FBPA Giardia inh
Cc1occc1C(=O)N=Nc1c(O)[nH]c2ccc(Br)cc12,13µM*,-3%,1%
CC(C)c1ccc(Nc2cc(C(=O)NCc3cccs3)c3ccccc3n2)cc1,10µM*,-3%,.
Cc1cc(C(=O)N/N=C/c2ccc(O)c([N+](=O)[O-])c2)n[nH]1,6%,-8%,-7%
COc1cc2cc(c1Cl)N(C)C(=O)C[C@H](OC(=O)C(C)C)[C@]1(C)O[C@@H]1[C@@H](C)[C@H]1C[C@](O)(NC(=O)O1)[C@@H](OC)/C=C\C=C(\C)C2,?,0%,.
Cc1ccc(NC(=O)CN2C(=O)C(c3ccc(F)cc3)=NC23CCCCC3)c(C)c1,-14%,-6%,.
N=C1Sc2ccccc2C2=NCCCN12,12%,-8%,-1%
O=C(Nc1ccc(F)cc1F)c1ccc(-n2cnc3cccnc32)cc1,4%,-3%,.
COc1ccccc1-n1c(SCC(=O)Nc2ccc(C)cc2)nc(O)cc1=O,5%,-3%,6%
CNC(=O)Oc1ccc2c(c1)[C@@]1(C)CCN(C)[C@@H]1N2C,3%,2%,?
O=C(Nc1cccc(C(=O)N2CCN(c3ccc(Cl)cc3)CC2)c1)c1nsc2ccccc12,20µM*,0%,.
